Screening data deposited in PubChem BioAssay by National Center for Advancing Translational Sciences (NCATS).
Pf growth 48h: Primary qHTS for delayed death inhibitors of the malarial parasite plastid, 48 hour incubation; 5.9% of 310,000 active; Potency, µM (highest dose often 28.7 µM), most hits filed as inhibitors; P. falciparum luciferase growth in erythrocytes, 48 h
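In quantitative HTS format, infected erythrocytes bearing luciferase-reporter parasites were treated for a single generation at 37 C. Luminescence after adding detection reagent served as the growth measure.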
Cycloheximide cs: Cycloheximide Counterscreen for Small Molecule Inhibitors of Shiga Toxin; 12% of 300,000 active; max response, %; cell reporter, cycloheximide protein synthesis inhibition counterscreen; in the data active = max response mostly above about 13%, no sharp cut-off; inactive = mostly below about 14%; also: read at 38.3 µM for the half of the compounds with a filed dose
Pf growth 96h: Primary qHTS for delayed death inhibitors of the malarial parasite plastid, 96 hour incubation; Potency, µM (titrated, usually from 28.7 µM), actives largely listed as inhibitors; 6.9% of 320,000 active; P. falciparum luciferase reporter growth, 96 h; AID 504834, 2011
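Two-generation exposure (96 h) targets delayed-death phenotype. Reporter parasites carrying integrated firefly luciferase, in red cells at 2% hematocrit and 0.05% parasitemia final, kept at 37 C, 5% CO2; luminescence loss indicates inhibition.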
FBPA Giardia inh: qHTS Assay for Inhibitors of Fructose-1,6-bisphosphate Aldolase from Giardia Lamblia; Potency, µM (series often up to 59.6 µM), usual class: inhibitors; purified Giardia FBPA; AID 2451, 2010; A8B2U2; 0.71% of 290,000 active; also: nearly all actives have a fitted effect of over 55% in size
Target sequence (A8B2U2 whole entry, looked up): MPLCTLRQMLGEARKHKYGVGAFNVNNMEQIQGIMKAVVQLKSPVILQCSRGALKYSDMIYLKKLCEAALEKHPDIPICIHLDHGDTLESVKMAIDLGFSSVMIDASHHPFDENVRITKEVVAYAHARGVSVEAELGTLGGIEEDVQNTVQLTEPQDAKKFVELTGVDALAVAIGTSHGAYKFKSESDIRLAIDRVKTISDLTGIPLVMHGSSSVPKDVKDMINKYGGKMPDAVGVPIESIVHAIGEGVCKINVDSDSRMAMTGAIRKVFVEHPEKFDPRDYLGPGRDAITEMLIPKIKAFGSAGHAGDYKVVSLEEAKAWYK
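40 nM FBPA preincubated 10 min at RT with compound (up to 57.5 uM final), then substrate plus GAPDH/TPI/NAD/arsenate coupling and diaphorase/resazurin added. Fluorescence read after 20 min at RT, 525/598 nm.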
NS1 inh: qHTS Assay for Inhibitors of Influenza NS1 Protein Function | 0.4% of 270,000 active | AID 2326, 2010 | Potency, µM (series often up to 46.1 µM); calls by dose curve; also: actives are rising curves; nearly all actives have a fitted effect of over 50% in size
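S. cerevisiae expressing influenza A NS1, grown in glucose, washed, then diluted 1:100 into pH 6.0 -URA galactose medium with 23 nl compound. Growth recovery read as OD600; NS1-free strain serves as control.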
Shiga inhibitor: A qHTS for Small Molecule Inhibitors of Shiga Toxin. inhibition, % at 38.7 µM. 9.2% of 290,000 active. Vero cells, Shiga toxin protein synthesis inhibition reporter; in the data active = inhibition mostly above about 28%, no sharp cut-off; inactive = mostly below about 43%
Hits are given with their value. An excerpt weighted towards active compounds, which were near 21% of everything screened. Unless noted, calls follow the shape of the dose curve; as a rule, active = well fitted curve in the direction sought with a large enough effect; inconclusive = small, poorly fitted or top-dose-only effect, or another doubt; inactive = no such curve, though single readings can be large; an effect the other way counts as inactive or inconclusive.

How did O=C(Nn1c(SCc2ccccc2F)nc2ccsc2c1=O)c1ccccc1 do in these assays?
Pf growth 48h: inactive; Cycloheximide cs: inactive; Pf growth 96h: 6.6µM; FBPA Giardia inh: inactive; NS1 inh: inactive; Shiga inhibitor: inactive

What do the screens show for `Cc1nc(Cl)sc1C(=O)Nc1ccc(Cl)cc1`?
Pf growth 48h: inactive; Cycloheximide cs: 25; Pf growth 96h: inactive; FBPA Giardia inh: inactive; NS1 inh: inactive; Shiga inhibitor: 71

What do the screens show for `CCOC(=O)C1CCN(Cc2nc(-c3ccc(OC)c(OC)c3)no2)CC1`?
Pf growth 48h: inconclusive; Cycloheximide cs: inactive; FBPA Giardia inh: inactive; NS1 inh: inactive; Shiga inhibitor: inactive

How did CCOC(=O)c1ncc2[nH]c3ccc(OCc4ccccc4)cc3c2c1COC do in these assays?
Cycloheximide cs: inactive; FBPA Giardia inh: inactive; Shiga inhibitor: inactive

How did Cc1ccc(-c2nnn(CCC(=O)N3CCCCC3C)n2)cc1 (stereo not given) do in these assays?
Pf growth 48h: inactive; Cycloheximide cs: 17; Pf growth 96h: inconclusive; FBPA Giardia inh: inactive; NS1 inh: inactive; Shiga inhibitor: 73

What do the screens show for `Cc1cc(O)c(S(=O)(=O)c2ccccc2)c(C)c1NS(=O)(=O)c1ccccc1`?
Pf growth 48h: inconclusive; Cycloheximide cs: inactive; Pf growth 96h: inactive; FBPA Giardia inh: inactive; NS1 inh: inactive; Shiga inhibitor: inactive

How did c1ccc(-c2noc(-c3ccc4c(c3)OCO4)n2)nc1 do in these assays?
Pf growth 48h: inactive; Cycloheximide cs: inactive; FBPA Giardia inh: inactive; NS1 inh: inconclusive; Shiga inhibitor: inactive

What do the screens show for `CC(C)Oc1ccc(NC(=O)c2ccncc2)cc1`?
Pf growth 48h: inactive; Cycloheximide cs: 19; Pf growth 96h: inactive; FBPA Giardia inh: inactive; NS1 inh: inactive; Shiga inhibitor: 63

Results for Cc1cccc(C)c1NS(=O)(=O)c1cc2c3c(c1)CCN3C(=O)CC2 ?
Pf growth 48h: inactive; Pf growth 96h: inactive

What do the screens show for `CCN1CCCC1CNC(=O)CSCc1nc(-c2ccccc2C)oc1C` (stereo not given)?
Pf growth 48h: inconclusive; Cycloheximide cs: inactive; Pf growth 96h: inactive; FBPA Giardia inh: inactive; NS1 inh: inactive; Shiga inhibitor: inactive

Results for COC(=O)c1cc(-c2cccc(OC)c2)c2c(=O)[nH]c(=O)n(C)c2n1 ?
Pf growth 48h: inconclusive; Cycloheximide cs: inactive; Pf growth 96h: inactive; FBPA Giardia inh: inactive; NS1 inh: inactive; Shiga inhibitor: inactive

What do the screens show for `O=C(CC1C(=O)NCCN1Cc1ccc(-c2ccccc2)cc1)NCc1ccccc1` (stereo not given)?
Pf growth 48h: inactive; Cycloheximide cs: inactive; Pf growth 96h: 6.57µM; FBPA Giardia inh: inactive; NS1 inh: inactive; Shiga inhibitor: inactive

Results for CC(=O)Nc1ccc(S(=O)(=O)N(C)CC(=O)OC2CCCCC2=O)cc1 (stereo not given) ?
Pf growth 48h: inactive; Pf growth 96h: inactive

What do the screens show for `CCCOc1ccc(/C=N/Nc2ccccc2[N+](=O)[O-])c(OCCC)c1`?
Pf growth 48h: inconclusive; Cycloheximide cs: 28; Pf growth 96h: inactive; FBPA Giardia inh: inactive; NS1 inh: inactive; Shiga inhibitor: inactive

What do the screens show for `O=C(O)CC1SC(=Nc2cccc(C(F)(F)F)c2)NC1=O` (stereo not given)?
Cycloheximide cs: inactive; Pf growth 96h: 2.9µM; FBPA Giardia inh: inactive; NS1 inh: inactive; Shiga inhibitor: inactive

How did CCc1nnc(NC(=O)CSc2nnc(-c3ccccc3O)o2)s1 do in these assays?
Pf growth 48h: inactive; Cycloheximide cs: 34.0; Pf growth 96h: inactive; FBPA Giardia inh: inactive; NS1 inh: inactive; Shiga inhibitor: 92.4

How did COc1ccccc1NC(=O)C(=O)N(c1cccnc1)C(C(=O)NC(C)(C)C)c1ccccc1F (stereo not given) do in these assays?
Pf growth 48h: inconclusive; Cycloheximide cs: inactive; Pf growth 96h: inactive; FBPA Giardia inh: inactive; NS1 inh: inactive; Shiga inhibitor: inactive

How did Cc1ccc(S(=O)(=O)N2CCOC23CCN(C(=O)c2ccccc2Br)CC3)cc1 do in these assays?
Pf growth 48h: inactive; Cycloheximide cs: inactive; Pf growth 96h: inactive; NS1 inh: inactive; Shiga inhibitor: inactive

How did CN(C)C1=NC(=O)/C(=C/c2ccc(-c3ccc(S(N)(=O)=O)cc3)o2)S1 do in these assays?
Pf growth 48h: inactive; Cycloheximide cs: inactive; Pf growth 96h: inactive; FBPA Giardia inh: inactive; NS1 inh: inactive; Shiga inhibitor: inactive
